The full list was thinned out, with hits kept by preference.
miR122 inh: activators of miR-122 sensor in Huh7 cells | Huh7 psiCHECK-miR122 Renilla luciferase sensor, 48 h | activation, % at 12.5 µM | 340,000 tested, 0.14% active;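 active = mean activation of 30% or more, with every replicate also reaching 30%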;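 note: 0% = median of neutral control wells and 100% = median of positive control wells; higher luciferase signal means stronger suppression of miR-122 activity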
* marks the source's active call; other numbers are inactive results.

SMILES	miR122 inh
CC12CCC3C(CCC4(O)CC(O)CCC34C=O)C1(O)CCC2C1=CC(=O)OC1 (stereo not given)	-96
Cc1ccc(C(=O)Nc2ccc(Cl)cc2C(=O)c2ccccc2)cc1	-114
CC(=O)OC1(Cc2ccccc2)CN2CCC1c1ccccc12 (stereo not given)	36*
COc1ccc2c(c1)c(CCN)c(C)n2Cc1ccccc1	52*
COc1ccc(-c2ccc3c(c2)CN(C(=S)NCCc2ccccc2)Cc2cnnn2-3)cc1	-119
O=c1c2ccccc2nc(/C=C/c2ccc([N+](=O)[O-])o2)n1-c1ccc(O)cc1	-95
